Laboratory results as given in the supplement of paper PMC13380429.

Key:
[1] = system: Vero E6 infected with SARS-CoV-2; assay: morphology score (similarity to uninfected cells); higher = more like uninfected cells; conditions: 24 h
[2] = system: Vero E6 infected with SARS-CoV-2; assay: SARS-CoV-2 infection rate relative to infected DMSO; higher = more infection, active = 60 or less; conditions: 24 h

Row | SMILES | morphology score [1] | SARS-CoV-2 infection rate [2]
1 | C[N+](C)(C)CCOC(N)=O [carbachol] (10 µM) | -0.148 | 101% (inactive)
2 | N#CN1CCCC1 [pyrrolidine-1-carbonitrile] (10 µM) | 0.254 | 92% (inactive)
3 | CN[C@H]1CN(c2ccc3c(=O)c(C(=O)O)cn(-c4nccs4)c3n2)C[C@@H]1OC [voreloxin] (0.833333 µM) | 0.068 | 104% (inactive)
4 | Cc1cc(N2CCCCC2)nc2ccccc12 (10 µM) | 0.282 | 93% (inactive)
5 | O=C(Nc1ccc(S(=O)(=O)Nc2ccccc2Cl)c(Cl)c1)c1ccccn1 (10 µM) | -0.132 | 114% (inactive)
6 | O=C1OC(CN2CCOCC2)CN1/N=C/c1ccc([N+](=O)[O-])o1 (configuration not stated) [furaltadone] (10 µM) | 0.0402 | 97% (inactive)
7 | CC#C[C@]1(O)CC[C@H]2[C@@H]3CCC4=CC(=O)CCC4=C3[C@@H](c3ccc(N(C)C)cc3)C[C@@]21C [mifepristone] (10 µM) | 0.443 | 65.5% (inactive)
8 | CC[C@@H](CO)NCCN[C@@H](CC)CO [ethambutol] (10 µM) | -0.117 | 109% (inactive)
9 | CCOC(=O)[C@H]1O[C@@H]1C(=O)N[C@@H](CC(C)C)C(=O)NCCC(C)C [aloxistatin] (10 µM) | 0.331 | 90% (inactive)
10 | CC(=O)SC[C@@H](C)C(=O)N1CCC[C@H]1C(=O)N[C@@H](Cc1ccccc1)C(=O)O [alacepril] (10 µM) | 0.171 | 108% (inactive)
11 | O=C(O)COc1cccc(-c2ocnc2-c2nc(-c3ccccc3)c(-c3ccccc3)o2)c1 (10 µM) | 0.194 | 102% (inactive)
